Measured values as given in PubChem BioAssay (NCI).
This is part of a sample that, as a whole, favours compounds with a hit. Of some 83,000 tested, about 20% had one in any assay.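 96-well plates, one dose, 48 hours. Percent growth reported; active if below 10.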 A number with no mark means an inactive call. Calls of active or inactive are those of the source.

What was measured:
Experiment in all cases: NCI-60 one-dose screen, 48 h (100 = growth as untreated, 0 = no growth, -100 = all killed)
Conditions in all cases: 10 µM unless noted
NCI-H23 lung = tested on: NCI-H23 lung
NCI-H226 lung = tested on: NCI-H226 lung
NCI-H460 lung = tested on: NCI-H460 lung
HOP-92 NSCLC = tested on: HOP-92 NSCLC
NCI-H522 lung = tested on: NCI-H522 lung
A549/ATCC NSCLC = tested on: A549/ATCC NSCLC
786-0 renal = tested on: 786-0 renal
COLO 205 colon = tested on: COLO 205 colon
DU-145 prostate = tested on: DU-145 prostate
MALME-3M melanoma = tested on: MALME-3M melanoma
MDA-MB-231 breast = tested on: MDA-MB-231 breast
RXF 393 renal = tested on: RXF 393 renal
SF-268 CNS = tested on: SF-268 CNS
SF-295 CNS = tested on: SF-295 CNS
SF-539 CNS = tested on: SF-539 CNS
UACC-257 melanoma = tested on: UACC-257 melanoma
M14 melanoma = tested on: M14 melanoma
HOP-62 NSCLC = tested on: HOP-62 NSCLC
K-562 leukemia = tested on: K-562 leukemia

| SMILES | growth (NCI-H23 lung) | growth (NCI-H226 lung) | growth (NCI-H460 lung) | growth (HOP-92 NSCLC) | growth (NCI-H522 lung) | growth (A549/ATCC NSCLC) | growth (786-0 renal) | growth (COLO 205 colon) | growth (DU-145 prostate) | growth (MALME-3M melanoma) | growth (MDA-MB-231 breast) | growth (RXF 393 renal) | growth (SF-268 CNS) | growth (SF-295 CNS) | growth (SF-539 CNS) | growth (UACC-257 melanoma) | growth (M14 melanoma) | growth (HOP-62 NSCLC) | growth (K-562 leukemia) |
| --- | --- | --- | --- | --- | --- | --- | --- | --- | --- | --- | --- | --- | --- | --- | --- | --- | --- | --- | --- |
| Cc1ccc(C(=O)/C(=C\c2ccc([N+](=O)[O-])cc2)S(=O)Cc2ccc(F)cc2)cc1 (stereo not drawn) | 31.6% | 41.5% | 15% | 27.2% | -12% (active) | 73.2% | -66.1% (active) | 2.86% (active) | 18.6% | -3.22% (active) | 11% | -80% (active) | 19.5% | 62.5% | 15.4% | 91.6% | 28.2% | – | – |
| CCOC(=O)CCN(CC(C)C)C(=S)Nc1ccccc1 | 98.8% | 107% | 107% | 110% | 101% | 101% | 101% | 113% | 108% | 102% | 106% | 122% | 104% | 101% | 100% | 102% | 99% | 120% | 103% |
| Cc1cc(C)c(S(=O)(=O)Oc2ccccc2[N+](=O)[O-])c(C)c1 | 32.9% | 60% | 8.64% (active) | 38.1% | -12.5% (active) | 31.2% | 33% | 22.9% | 15.7% | 21% | 33.2% | 4.44% (active) | 37.2% | -7.8% (active) | -8.46% (active) | 32.4% | 14.2% | 39.8% | 22.1% |
| O=S(=O)(NCCNc1nccc(-c2c(-c3cccc(F)c3)nc3sccn23)n1)c1ccccc1 | 56.1% | 34.5% | 25.9% | 51.5% | 43.7% | 25.2% | 47.4% | 24.2% | 40% | 68.5% | 66% | 64.1% | 43.5% | 47.4% | 65.5% | 65.3% | 41.4% | – | 23.9% |
| CCCCCCCCCCCCCCCC[N+]1(C)CCN(SN2CC[N+](C)(CCCCCCCCCCCCCCCC)CC2)CC1 | 52.8% | 78.9% | 29.6% | 15.5% | 54.8% | 72% | 30.3% | 61% | 70.5% | 78.4% | 53.9% | -7.8% (active) | 64.4% | 71.2% | 48.7% | 92.9% | 20.8% | 56.6% | 40.4% |
| O=C(/C(=C\c1ccc([N+](=O)[O-])cc1)S(=O)Cc1ccc(F)cc1)c1ccc(F)cc1 (stereo not drawn) | 46.7% | 77.9% | 30.9% | 65.2% | -22.1% (active) | 79.9% | -43.9% (active) | 8.65% (active) | 33.1% | 18.5% | 12.8% | -67.8% (active) | 31.5% | 77.6% | 39.4% | 93.2% | 38% | 38.1% | – |
| COc1cc2c(c(O)c1Br)C(=O)c1c(O)cc(C[C@H](C)O)cc1[C@H]2[C@H]1c2cc(C[C@H](C)O)cc(O)c2C(=O)c2c1cc(OC)c(Br)c2O | 6.19% (active) | 14.3% | 0.308% (active) | -21.3% (active) | 2.22% (active) | 11.1% | 10.4% | -35.3% (active) | 24.5% | -26.8% (active) | -58.1% (active) | 21.1% | 19.4% | -21.4% (active) | -23.8% (active) | -2.79% (active) | 16.5% | 16.5% | 5.05% (active) |
| COc1cc(/C=C\C(=O)O)ccc1OCc1ccccc1 | 100% | 80.2% | 105% | 86.1% | 83.6% | 82.3% | 109% | 108% | 103% | 102% | 93.5% | 103% | 94.8% | 101% | 99.5% | 91% | 109% | 99% | 126% |
